# Measurements from PubChem BioAssay.
# This is one part of the list. The source made the active and inactive calls. Unless noted, how the calls were made is not given here.
# Columns and labels:
# [1] = Brca1-Bard1 BiLC signal decrease – luminescence, single concentration, counter-screen for Mdm2/MdmX interaction inhibitor project, confirmation (AID 504668); conditions: Brca1/Bard1 bimolecular luciferase complementation counterscreen, at 8 µM, stronger effect = higher value
# [2] = inhibition of PEG-3 promoter luciferase signal – cell-based, HeLa, luciferase reporter, single concentration, confirmation (AID 602417;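 active means at 20 µM dose, 40% or more inhibition averaged across four replicates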); conditions: HeLa PEG-Prom luciferase reporter, luminescence, overnight; at 20 µM; stronger effect = higher value
# [3] = NFkB reporter suppression in cystic fibrosis bronchial cells – cell-based, uHTS hits, panel, cytotoxicity readout, dose response (AID 624344); conditions: CF bronchial epithelial cells, PAF-induced NFkB reporter inhibition, with PAF, run 1; at 79 µM (top of the series) unless noted
# [4] = as above; conditions: CF bronchial epithelial cells, PAF-induced NFkB reporter inhibition, with PAF, run 2; at 79 µM (top of the series) unless noted
# [5] = target: PEG-3 (UniProt Q6IN02); assay: inhibition of PEG-3 promoter-driven reporter – cell-based, HeLa, luciferase, CREF/GAPDH counter-screen panel, dose response (AID 624167); conditions: CREF/GAPDH counter-screens; HeLa PEG-Prom luciferase reporter, overnight, run 1, dose range 1, at 100 µM (top of the series) unless noted
# [6] = target: PEG-3 (UniProt Q6IN02); assay: as above; conditions: CREF/GAPDH counter-screens; HeLa PEG-Prom luciferase reporter, overnight, run 2, dose range 1, at 100 µM (top of the series) unless noted
# [7] = test system: Rat fibroblasts (CREF); assay: as above; conditions: CREF/GAPDH counter-screens; run 1, dose range 1, at 100 µM (top of the series)
# [8] = test system: Rat fibroblasts (CREF); assay: as above; conditions: CREF/GAPDH counter-screens; run 2, dose range 1, at 100 µM (top of the series)
# [9] = target: Tumor necrosis factor receptor superfamily member 10B (Homo sapiens) (UniProt O14763); assay: viability loss of caspase-8 NB7 cells with TRAIL – with/without TRAIL, luminescence panel, confirmation (AID 651596; in the data active means activity above about 50%); conditions: NB7 neuroblastoma + caspase-8, TRAIL sensitization, NB7 Caspase-8, with TRAIL, mean of runs, at 10 µM, stronger effect = higher value
# [10] = as above; conditions: NB7 neuroblastoma + caspase-8, without TRAIL, NB7 Caspase-8, without TRAIL, mean of runs, at 10 µM
# Tumor necrosis factor receptor superfamily member 10B (Homo sapiens), sequence (O14763 whole entry, looked up): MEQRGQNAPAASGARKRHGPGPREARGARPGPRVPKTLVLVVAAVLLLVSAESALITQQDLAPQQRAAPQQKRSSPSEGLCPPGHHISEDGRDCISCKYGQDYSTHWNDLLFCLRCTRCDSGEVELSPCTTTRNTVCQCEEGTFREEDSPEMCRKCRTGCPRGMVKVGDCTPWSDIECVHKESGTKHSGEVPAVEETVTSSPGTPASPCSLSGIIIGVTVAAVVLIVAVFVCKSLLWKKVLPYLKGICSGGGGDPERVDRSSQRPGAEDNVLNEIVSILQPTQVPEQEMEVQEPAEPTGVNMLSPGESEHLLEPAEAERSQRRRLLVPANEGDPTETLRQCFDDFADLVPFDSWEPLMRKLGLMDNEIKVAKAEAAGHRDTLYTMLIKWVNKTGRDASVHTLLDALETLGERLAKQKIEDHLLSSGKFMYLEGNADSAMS
# PEG-3, sequence (Q6IN02 whole entry, looked up): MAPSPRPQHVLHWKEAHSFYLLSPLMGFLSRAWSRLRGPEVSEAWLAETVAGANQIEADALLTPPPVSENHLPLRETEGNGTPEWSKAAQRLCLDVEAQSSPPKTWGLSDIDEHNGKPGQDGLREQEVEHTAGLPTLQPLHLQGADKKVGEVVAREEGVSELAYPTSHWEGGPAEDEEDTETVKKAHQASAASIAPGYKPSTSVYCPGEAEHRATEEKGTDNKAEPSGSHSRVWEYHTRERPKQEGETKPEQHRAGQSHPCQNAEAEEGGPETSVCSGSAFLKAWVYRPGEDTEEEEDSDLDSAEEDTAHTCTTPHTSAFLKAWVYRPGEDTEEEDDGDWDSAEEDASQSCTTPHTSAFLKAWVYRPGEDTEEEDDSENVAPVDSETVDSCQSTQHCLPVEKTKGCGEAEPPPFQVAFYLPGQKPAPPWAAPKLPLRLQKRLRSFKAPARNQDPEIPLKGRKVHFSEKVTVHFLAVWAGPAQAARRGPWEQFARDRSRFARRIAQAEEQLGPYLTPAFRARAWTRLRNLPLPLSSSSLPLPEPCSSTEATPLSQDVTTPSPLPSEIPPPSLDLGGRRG
smiles,measurement,setting,value
Cc1cc([N+](=O)[O-])cc(/C=N\NC(=O)C2COc3ccccc3O2)c1O (stereo not given),inhibition,[1],27.6% (active)
COc1cccc2sc(N(CCCN(C)C)C(=O)C(c3ccccc3)c3ccccc3)nc12,inhibition,[2],99.6% (active)
CNC[C@H](CC1CCCCC1)NC[C@H](NCCC1CCCC1)[C@H](C)O,inhibition,[2],97.4% (active)
Cc1ccc2nc(C(F)(F)F)c(C#N)c(N)c2c1,inhibition,[1],25.7% (active)
same,inhibition,[3],114%
same,inhibition,[4],106%
O=C(Nc1nc2ccc(F)cc2s1)C1CCN(S(=O)(=O)c2cc([N+](=O)[O-])ccc2Cl)CC1,inhibition,[1],25.5% (active)
same,inhibition,[3],105%
same,inhibition,[4],112%
O=C(CCSc1nc2ccccc2s1)N/N=C/c1c(O)ccc2ccccc12,inhibition,[1],31.6% (active)
same,inhibition,[5],58.9%
same,inhibition,[6],82.3%
same,inhibition,[7],40.6%
same,inhibition,[8],38%
COc1ccc(-c2nsc3c(N4CCCCC4C)ncnc23)cc1 (stereo not given),inhibition,[1],24.8% (active)
same,inhibition,[5],89.7%
same,inhibition,[6],93.5%
same,activity,[9],86.8%
same,activity,[10],87.7%
O=c1c2ccccc2sc2ccc(C#CC3(O)CCCCC3)cc12,inhibition,[1],25.4% (active)
same,inhibition,[5],99.4%
same,inhibition,[6],98%
same,inhibition,[7],100%
same,inhibition,[8],100%
same,activity,[9],97.6%
same,activity,[10],97.2%
CN(C)CCCN(C(=O)c1ccc(C(=O)c2ccccc2)cc1)c1nc2cc3c(cc2s1)OCO3,inhibition,[1],31.7% (active)
same,inhibition,[5],99.4%
same,inhibition,[6],102%
same,activity,[9],46.7%
same,activity,[10],54.3%
COc1cccc(/C=N/NC(=O)c2c(C)nc3ccc(Cl)cn23)c1O,inhibition,[1],34.5% (active)
same,inhibition,[5],59.6%
same,inhibition,[6],61.9%
same,inhibition,[7],44.7%
same,inhibition,[8],46.7%
Cc1cc(C(=O)COC(=O)c2ccccc2O)c(C)n1CC1CCCO1 (stereo not given),inhibition,[1],35.8% (active)
same,inhibition,[5],99.1%
same,inhibition,[6],101%
same,inhibition,[7],99.6%
same,inhibition,[8],99.2%
same,activity,[9],91.2%
same,activity,[10],88.9%
COc1ccccc1C(=O)Nc1nc2ccccc2s1,inhibition,[1],31.7% (active)
same,inhibition,[5],101%
same,inhibition,[6],98%
same,inhibition,[7],100%
same,inhibition,[8],99.5%
CC(=O)c1cccc(NC(=O)Nc2cccnc2)c1,inhibition,[1],27.6% (active)
same,inhibition,[3],119%
same,inhibition,[4],93.2%
Cc1nc2cc(-c3ccccc3)sc2c(=O)n1N,inhibition,[1],30% (active)
same,inhibition,[5],102%
same,inhibition,[6],97.8%
same,inhibition,[7],93.7%
same,inhibition,[8],92%
same,activity,[9],73.1%
same,activity,[10],73.6%
COc1ccc(C(=O)CN2C(=O)c3ccccc3S2(=O)=O)cc1,inhibition,[1],25.5% (active)
same,inhibition,[5],99.1%
same,inhibition,[6],97.6%
same,inhibition,[7],96.6%
same,inhibition,[8],97.6%
same,activity,[9],70.2%
same,activity,[10],70.8%
C=CCn1c(COc2ccccc2)nnc1SC(C)C(=O)N/N=C/c1cc(Cl)ccc1O (stereo not given),inhibition,[1],30.6% (active)
same,inhibition,[5],64%
same,inhibition,[6],86%
same,inhibition,[7],37.9%
same,inhibition,[8],43.9%
Cc1ccc(C(=O)O/N=C(\N)c2ccccn2)cc1,inhibition,[1],34% (active)
same,inhibition,[5],102%
same,inhibition,[6],100%
same,inhibition,[7],100%
same,inhibition,[8],101%
COC(=O)c1nn(-c2ccc3c(c2)CCN3C(C)=O)cc1O,inhibition,[1],31% (active)
same,inhibition,[5],96.2%
same,inhibition,[6],97.9%
same,inhibition,[7],99.1%
same,inhibition,[8],99.2%
same,activity,[9],86.6%
same,activity,[10],85.3%
O=C(Nc1ccc(N2CCOCC2)cc1)c1cnsn1,inhibition,[1],32.1% (active)
same,inhibition,[5],96.4%
same,inhibition,[6],98.9%
same,inhibition,[7],97.9%
same,inhibition,[8],60.2%
same,activity,[9],78.7%
same,activity,[10],75.9%
Cc1ccc(-c2nnc(SCC(=O)Nc3ccccc3F)o2)cc1,inhibition,[1],32.6% (active)
same,inhibition,[5],98.6%
same,inhibition,[6],94.7%
same,inhibition,[7],97.2%
same,inhibition,[8],97.2%
same,activity,[9],83%
same,activity,[10],83.2%
Cc1ccc(C(=O)Nc2cc3ccccc3oc2=O)cc1,inhibition,[1],31.8% (active)
same,inhibition,[5],84.5%
same,inhibition,[6],78.7%
same,inhibition,[7],84.6%
same,inhibition,[8],87.1%
CCc1c(C)nc2ccc(Br)cc2c1SCCC#N,inhibition,[1],23.1% (active)
same,inhibition,[3],105%
same,inhibition,[4],113%
Cc1nc2sc(C(N)=O)c(N)c2c(C)c1CC(=O)c1ccccc1,inhibition,[1],31.4% (active)
same,inhibition,[3],101%
same,inhibition,[4],80.3%
O=C(CNc1ccccc1)N/N=C/c1c(O)ccc2ccccc12,inhibition,[1],26.6% (active)
same,inhibition,[5],44.6%
same,inhibition,[6],64.1%
same,inhibition,[7],73.1%
same,inhibition,[8],49.7%
O=C(NC1=NCCS1)C1COc2ccccc2O1 (stereo not given),inhibition,[1],34% (active)
same,inhibition,[5],96.4%
same,inhibition,[6],97.6%
same,inhibition,[7],86.9%
same,inhibition,[8],87.4%
COc1ccc(C(=O)O/N=C(\N)c2ccccn2)cc1,inhibition,[1],24.2% (active)
same,inhibition,[5],99.1%
same,inhibition,[6],101%
same,inhibition,[7],98.2%
same,inhibition,[8],99.2%
O=C(Nc1ccc([N+](=O)[O-])cc1)C(=O)Nc1cccc(C(=O)O)c1,inhibition,[1],31% (active)
same,inhibition,[5],92.5%
same,inhibition,[6],95%
same,inhibition,[7],97.5%
same,inhibition,[8],96.8%
c1ccc(-c2noc(-c3ccc4c(c3)OCO4)n2)nc1,inhibition,[1],29.3% (active)
same,inhibition,[5],91.3%
same,inhibition,[6],94.5%
same,inhibition,[7],95.9%
same,inhibition,[8],95.7%
same,activity,[9],93.2%
same,activity,[10],93.7%
Cc1ccc2nc(-c3ccccc3)cn2c1,inhibition,[1],32.2% (active)
same,inhibition,[5],97.5%
same,inhibition,[6],99%
same,inhibition,[7],100%
same,inhibition,[8],99.1%
same,activity,[9],94%
same,activity,[10],93.9%
C=C(C)COc1ccc(-c2[nH]ncc2-c2ccc(OC)cc2)c(O)c1,inhibition,[1],28.9% (active)
same,inhibition,[3],114%
same,inhibition,[4],105%
Oc1ccc(CCNc2ncnc3ccc(Cl)cc23)cc1,inhibition,[1],28.6% (active)
same,inhibition,[3],113%
same,inhibition,[4],106%
c1cc2[nH]snc2c2nc(C3CC3)nc12,inhibition,[1],26.4% (active)
same,inhibition,[3],101%
same,inhibition,[4],118%
